Measured values from PubChem BioAssay (NCATS).
Results filed as inconclusive are left out. The source made the active and inactive calls. Unless noted, calls come from the whole dose curve; as a rule, active = well fitted curve in the direction sought with a large enough effect; inconclusive = small, poorly fitted or top-dose-only effect, or another doubt; inactive = no such curve, though single readings can be large; an effect the other way counts as inactive or inconclusive.

Assays:
[1] = target: ATP-dependent 6-phosphofructokinase (Trypanosoma brucei brucei) (UniProt O15648); experiment: qHTS Assay to Find Inhibitors of T. brucei phosphofructokinase: hit validation (AID 492961);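 note: luminescence reports ADP formed as PFK phosphorylates fructose-6-phosphate with ATP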
ATP-dependent 6-phosphofructokinase (Trypanosoma brucei brucei), sequence (O15648 whole entry, looked up): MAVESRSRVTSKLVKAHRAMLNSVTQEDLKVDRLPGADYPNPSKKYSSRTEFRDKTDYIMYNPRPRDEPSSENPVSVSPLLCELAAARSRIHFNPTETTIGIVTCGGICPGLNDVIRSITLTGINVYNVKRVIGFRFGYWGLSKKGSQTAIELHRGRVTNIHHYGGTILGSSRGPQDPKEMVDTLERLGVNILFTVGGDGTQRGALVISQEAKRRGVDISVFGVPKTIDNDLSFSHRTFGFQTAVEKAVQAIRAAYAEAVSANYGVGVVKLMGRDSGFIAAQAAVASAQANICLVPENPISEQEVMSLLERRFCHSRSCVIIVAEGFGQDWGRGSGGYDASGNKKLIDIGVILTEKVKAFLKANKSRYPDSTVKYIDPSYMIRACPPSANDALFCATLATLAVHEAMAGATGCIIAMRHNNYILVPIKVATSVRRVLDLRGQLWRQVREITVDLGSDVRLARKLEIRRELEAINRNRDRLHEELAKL
How it was run: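 Inhibition of parasite PFK is measured as reduced ADP formation, quantified via luciferase after ATP depletion. Assay used 0.1 mM ATP, 0.5 mM F6P, 1.25 nM enzyme, 45 min incubation.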

[2] = target: Ubiquitin carboxyl-terminal hydrolase 1 (Homo sapiens) (UniProt O94782); experiment: Inhibitors of USP1/UAF1: Pilot qHTS (AID 504865);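 note: rhodamine fluorescence freed from ubiquitin-rhodamine substrate followed over time; top concentration of the series differs between compounds; nearly all actives have a fitted effect of over 35% in size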
Ubiquitin carboxyl-terminal hydrolase 1 (Homo sapiens), sequence (O94782 whole entry, looked up): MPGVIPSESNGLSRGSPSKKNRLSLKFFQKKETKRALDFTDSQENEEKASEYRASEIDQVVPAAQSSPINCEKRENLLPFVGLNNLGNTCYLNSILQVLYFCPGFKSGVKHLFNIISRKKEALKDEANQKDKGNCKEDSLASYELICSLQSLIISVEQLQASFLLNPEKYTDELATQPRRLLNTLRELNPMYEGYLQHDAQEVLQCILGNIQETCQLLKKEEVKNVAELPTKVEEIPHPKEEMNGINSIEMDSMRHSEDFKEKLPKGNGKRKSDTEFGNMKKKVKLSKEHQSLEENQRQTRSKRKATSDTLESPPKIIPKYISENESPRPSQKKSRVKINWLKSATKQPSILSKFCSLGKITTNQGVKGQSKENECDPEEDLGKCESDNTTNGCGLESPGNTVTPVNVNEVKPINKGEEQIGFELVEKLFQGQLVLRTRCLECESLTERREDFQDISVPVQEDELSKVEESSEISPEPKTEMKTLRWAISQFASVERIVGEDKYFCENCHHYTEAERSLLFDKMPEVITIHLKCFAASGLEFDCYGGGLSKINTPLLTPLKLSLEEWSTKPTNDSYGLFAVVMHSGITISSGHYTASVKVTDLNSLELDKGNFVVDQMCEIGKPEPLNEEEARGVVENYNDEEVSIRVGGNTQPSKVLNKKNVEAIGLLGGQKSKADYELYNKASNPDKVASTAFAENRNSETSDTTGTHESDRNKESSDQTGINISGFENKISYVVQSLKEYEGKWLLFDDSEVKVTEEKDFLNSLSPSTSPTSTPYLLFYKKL
How it was run: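 1nM USP1/UAF1 + cpd, 15 min RT; start w/ Ub-Rho 150nM final; kinetic FL 480/540 nm, 6 reads q60 s. Buffer 50mM HEPES pH 7.8, 0.5mM EDTA, 1mM TCEP, 0.01% Tween-20, 0.1 mg/ml BSA.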

[3] = target: Luciferin 4-monooxygenase (Photinus pyralis) (UniProt P08659); experiment: Biochemical firefly luciferase enzyme assay for NPC (AID 624030);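 note: purified P. pyralis luciferase at 10 nM with luciferin and ATP substrate; nearly all actives have a fitted effect of over 70% in size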
Luciferin 4-monooxygenase (Photinus pyralis), sequence (P08659 whole entry, looked up): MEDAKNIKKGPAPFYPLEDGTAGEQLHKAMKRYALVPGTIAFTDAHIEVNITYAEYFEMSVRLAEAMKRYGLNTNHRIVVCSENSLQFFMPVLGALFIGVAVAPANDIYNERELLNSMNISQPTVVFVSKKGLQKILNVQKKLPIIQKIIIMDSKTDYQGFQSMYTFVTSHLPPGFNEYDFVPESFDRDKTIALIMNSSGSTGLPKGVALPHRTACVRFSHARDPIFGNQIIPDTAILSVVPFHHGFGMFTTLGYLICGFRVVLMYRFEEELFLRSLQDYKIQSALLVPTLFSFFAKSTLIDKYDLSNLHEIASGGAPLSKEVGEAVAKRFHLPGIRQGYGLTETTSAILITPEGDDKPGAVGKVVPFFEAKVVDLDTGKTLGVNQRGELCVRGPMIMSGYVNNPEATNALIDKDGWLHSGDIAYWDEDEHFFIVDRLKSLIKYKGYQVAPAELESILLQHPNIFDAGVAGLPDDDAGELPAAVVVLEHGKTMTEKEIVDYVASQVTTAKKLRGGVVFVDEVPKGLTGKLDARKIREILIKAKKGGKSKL
How it was run: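 Purified P. pyralis luciferase at 10 nM in 50 mM Tris Acetate (final), luminescence read within 5 minutes of enzyme addition to compounds. Activity normalised to PTC124 versus DMSO; concentration-response curves classed by r2, magnitude and activity.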

[4] = S16 Schwann cell viability assay (CellTiter-Glo assay) (AID 624031);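 note: cellular ATP luminescence as a viability measure; nearly all actives have a fitted effect of over 70% in size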
How it was run: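 CellTiter-Glo ATP luminescence counter-screen in untransfected S16 rat Schwann cells, 24h compound exposure at 37 degree Celsius after overnight seeding (500-750 cells/well); response scaled between cell-free wells and DMSO (0% activity), curves classed by r2 and magnitude.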

[5] = S16 Schwann cell PMP22 intronic element beta-lactamase assay (AID 624044; calls by dose curve; note: nearly all actives have a fitted effect of over 15% in size); details: S16 rat Schwann cells, PMP22 element beta-lactamase FRET, 24 h; ratio activity, negative = inhibition: at 38.3 µM (top of the series) unless noted
How it was run: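 Beta-lactamase reporter under a PMP22 intronic regulatory element in stable S16 rat Schwann cells; 24 h compound exposure. 460 nm blue signal normalized between DMSO (0%) and potassium clavulanate, with 535 nm FRET tracking viability; curves classed by r2 and response.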

[6] = target: Cytochrome P450 2D6 (Homo sapiens) (UniProt P10635); experiment: Cytochrome P450 family 2 subfamily D member 6 (CYP2D6) small molecule antagonists: luciferase biochemical (cell-free) qHTS assay (AID 1645840; active = well fitted curve in the direction sought with a large enough effect in the repeat runs; an effect the other way counts as inactive or inconclusive; note: nearly all actives have a fitted effect of over 55% in size)
Cytochrome P450 2D6 (Homo sapiens), sequence (P10635 whole entry, looked up): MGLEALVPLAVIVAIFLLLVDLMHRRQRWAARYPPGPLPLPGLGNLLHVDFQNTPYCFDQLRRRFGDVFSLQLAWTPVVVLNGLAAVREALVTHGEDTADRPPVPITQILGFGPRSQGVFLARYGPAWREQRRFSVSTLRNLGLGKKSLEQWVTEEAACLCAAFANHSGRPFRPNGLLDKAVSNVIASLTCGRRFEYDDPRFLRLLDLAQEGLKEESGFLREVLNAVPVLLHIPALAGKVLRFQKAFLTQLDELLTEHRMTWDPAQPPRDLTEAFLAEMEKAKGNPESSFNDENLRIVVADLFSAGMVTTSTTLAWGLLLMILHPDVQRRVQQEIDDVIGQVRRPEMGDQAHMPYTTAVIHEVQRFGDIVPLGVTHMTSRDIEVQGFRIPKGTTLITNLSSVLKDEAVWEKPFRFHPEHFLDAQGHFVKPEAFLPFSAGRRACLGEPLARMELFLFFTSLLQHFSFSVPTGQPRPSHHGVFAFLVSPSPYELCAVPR
How it was run: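 P450-Glo CYP2D6 system: proluciferin substrate converted by enzyme to luciferin, read by luminescence proportional to activity. Enzyme-substrate mix with compound 10 min at room temperature, then NADPH regeneration 1 h before detection reagent.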

[7] = target: Cytochrome P450 3A4 (Homo sapiens) (UniProt P08684); experiment: Cytochrome P450 family 3 subfamily A member 4 (CYP3A4) small molecule antagonists: luciferase qHTS assay (AID 1645841; active = well fitted curve in the direction sought with a large enough effect in the repeat runs; an effect the other way counts as inactive or inconclusive; note: nearly all actives have a fitted effect of over 45% in size)
Cytochrome P450 3A4 (Homo sapiens), sequence (P08684 whole entry, looked up): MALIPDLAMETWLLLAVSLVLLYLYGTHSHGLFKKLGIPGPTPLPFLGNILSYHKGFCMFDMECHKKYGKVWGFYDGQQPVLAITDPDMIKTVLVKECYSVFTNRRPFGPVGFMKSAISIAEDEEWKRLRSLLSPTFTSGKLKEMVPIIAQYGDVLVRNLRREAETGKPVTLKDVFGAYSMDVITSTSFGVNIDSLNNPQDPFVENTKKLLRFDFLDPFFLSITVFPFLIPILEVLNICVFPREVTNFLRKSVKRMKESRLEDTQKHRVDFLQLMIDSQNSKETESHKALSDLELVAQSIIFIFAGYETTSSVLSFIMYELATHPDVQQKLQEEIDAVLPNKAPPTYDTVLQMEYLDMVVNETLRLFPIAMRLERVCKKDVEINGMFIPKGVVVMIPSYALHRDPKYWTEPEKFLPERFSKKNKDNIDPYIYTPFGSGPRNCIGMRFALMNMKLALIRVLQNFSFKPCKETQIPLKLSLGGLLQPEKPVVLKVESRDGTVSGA
How it was run: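 P450-Glo CYP3A4 enzyme with proluciferin substrate preincubated 10 min with compound at room temperature, then NADPH regeneration 1 h. Luciferin detection reagent added for 20 min; luminescence recorded. Ketoconazole positive control.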

[8] = target: Cytochrome P450 2C9 (Homo sapiens) (UniProt P11712); experiment: Cytochrome P450 family 2 subfamily C member 9 (CYP2C9) small molecule antagonists: luciferase biochemical (cell-free) qHTS assay (AID 1645842; active = well fitted curve in the direction sought with a large enough effect in the repeat runs; an effect the other way counts as inactive or inconclusive; note: nearly all actives have a fitted effect of over 55% in size)
Cytochrome P450 2C9 (Homo sapiens), sequence (P11712 whole entry, looked up): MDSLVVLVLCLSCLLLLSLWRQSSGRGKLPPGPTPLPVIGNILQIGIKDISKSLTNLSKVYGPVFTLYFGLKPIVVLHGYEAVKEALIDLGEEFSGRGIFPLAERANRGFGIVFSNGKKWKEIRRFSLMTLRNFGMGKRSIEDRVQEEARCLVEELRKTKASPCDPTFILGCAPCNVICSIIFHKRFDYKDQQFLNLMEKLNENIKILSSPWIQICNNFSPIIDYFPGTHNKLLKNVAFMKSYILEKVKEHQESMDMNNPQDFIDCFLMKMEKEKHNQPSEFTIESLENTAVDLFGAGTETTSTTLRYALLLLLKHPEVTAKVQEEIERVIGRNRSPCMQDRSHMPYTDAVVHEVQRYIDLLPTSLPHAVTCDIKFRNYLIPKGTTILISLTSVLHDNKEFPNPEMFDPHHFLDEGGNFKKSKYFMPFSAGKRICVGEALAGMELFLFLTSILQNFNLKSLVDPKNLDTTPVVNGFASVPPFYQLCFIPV
How it was run: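 P450-Glo CYP2C9 system: proluciferin substrate with enzyme in mix containing 0.4% BSA, 10 min at room temperature, then NADPH regeneration solution added and incubated 1 h at 37C. Detection reagent stopped reaction; luminescence read after 20 min as RLU.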

[9] = qHTS profiling for inhibitors of Plasmodium falciparum proliferation (AID 504749); note: potency is the fitted concentration of half-maximal effect; nearly all actives have a fitted effect of over 60% in size; details: P. falciparum in erythrocytes, SYBR Green DNA, 72 h
How it was run: (§1)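 Each compound contacts P. falciparum-infected red blood cells for 72 h at 37 C; lysis buffer (Tris, EDTA, saponin, Triton X, SYBR Green I) is added and fluorescence measured next morning; values normalized to controls.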

[10] = tested on: 3D7; experiment: as above; details: P. falciparum in erythrocytes, SYBR Green DNA, 72 h; series mostly up to 28.7 µM
How it was run: as §1

[11] = tested on: 7G8; experiment: as above; details: P. falciparum in erythrocytes, SYBR Green DNA, 72 h; series mostly up to 12.8 µM
How it was run: as §1

[12] = tested on: AA1029; experiment: as above; details: P. falciparum in erythrocytes, SYBR Green DNA, 72 h; series mostly up to 28.7 µM
How it was run: as §1

[13] = tested on: AS120; experiment: as above; details: P. falciparum in erythrocytes, SYBR Green DNA, 72 h; series mostly up to 28.7 µM
How it was run: as §1

[14] = tested on: ATS189; experiment: as above; details: P. falciparum in erythrocytes, SYBR Green DNA, 72 h; series mostly up to 28.7 µM
How it was run: as §1

[15] = tested on: ATS95; experiment: as above; details: P. falciparum in erythrocytes, SYBR Green DNA, 72 h; series mostly up to 28.7 µM
How it was run: as §1

[16] = tested on: C2A; experiment: as above; details: P. falciparum in erythrocytes, SYBR Green DNA, 72 h; series mostly up to 28.7 µM
How it was run: as §1

[17] = tested on: CP191; experiment: as above; details: P. falciparum in erythrocytes, SYBR Green DNA, 72 h; series mostly up to 28.7 µM
How it was run: as §1

[18] = tested on: CP192; experiment: as above; details: P. falciparum in erythrocytes, SYBR Green DNA, 72 h; series mostly up to 28.7 µM
How it was run: as §1

[19] = tested on: CP194; experiment: as above; details: P. falciparum in erythrocytes, SYBR Green DNA, 72 h; series mostly up to 28.7 µM
How it was run: as §1

[20] = tested on: CP201; experiment: as above; details: P. falciparum in erythrocytes, SYBR Green DNA, 72 h; series mostly up to 28.7 µM
How it was run: as §1

[21] = tested on: CP203; experiment: as above; details: P. falciparum in erythrocytes, SYBR Green DNA, 72 h; series mostly up to 28.7 µM
How it was run: as §1

[22] = tested on: CP211; experiment: as above; details: P. falciparum in erythrocytes, SYBR Green DNA, 72 h; series mostly up to 28.7 µM
How it was run: as §1

[23] = tested on: CP215; experiment: as above; details: P. falciparum in erythrocytes, SYBR Green DNA, 72 h; series mostly up to 28.7 µM
How it was run: as §1

[24] = tested on: CP217; experiment: as above; details: P. falciparum in erythrocytes, SYBR Green DNA, 72 h; series mostly up to 28.7 µM
How it was run: as §1

[25] = tested on: CP237; experiment: as above; details: P. falciparum in erythrocytes, SYBR Green DNA, 72 h; series mostly up to 28.7 µM
How it was run: as §1

[26] = tested on: CP238; experiment: as above; details: P. falciparum in erythrocytes, SYBR Green DNA, 72 h; series mostly up to 28.7 µM
How it was run: as §1

[27] = tested on: CP247; experiment: as above; details: P. falciparum in erythrocytes, SYBR Green DNA, 72 h; series mostly up to 28.7 µM
How it was run: as §1

[28] = tested on: CP250; experiment: as above; details: P. falciparum in erythrocytes, SYBR Green DNA, 72 h; series mostly up to 12.8 µM
How it was run: as §1

[29] = tested on: CP252; experiment: as above; details: P. falciparum in erythrocytes, SYBR Green DNA, 72 h; series mostly up to 12.8 µM
How it was run: as §1

[30] = tested on: CP256; experiment: as above; details: P. falciparum in erythrocytes, SYBR Green DNA, 72 h; series mostly up to 28.7 µM
How it was run: as §1

For `O=[As]O[As]=O` (stereo unspecified), the Potency [1] was “inactive”, the Potency [2] was “inactive” and the Potency [3] was “inactive”. For the same compound, the Potency [4] was “inactive”, the Potency [5] was “inactive” and the Potency [6] was “inactive”. The outcome [7] was “inactive”, the Potency [8] was “inactive” and the Potency ([9]; parasite line A) was 8.91 µM (active). The Potency ([9]; parasite line B) was 8.91 µM (active), the Potency [10] was 11.2 µM (active) and the Potency [11] was 3.98 µM (active). The Potency [12] was 11.2 µM (active), the Potency [13] was 11.2 µM (active) and the Potency [14] was 8.91 µM (active). The Potency [15] was 10 µM (active), the Potency [16] was 12.6 µM (active) and the Potency [17] was 11.2 µM (active). For the same compound, the Potency [18] was 9.53 µM (active), the Potency [19] was 13.5 µM (active) and the Potency [20] was 13.5 µM (active). For the same compound, the Potency [21] was 10.7 µM (active), the Potency [22] was 12 µM (active) and the Potency [23] was 13.5 µM (active). For the same compound, the Potency [24] was 7.94 µM (active), the Potency [25] was 11.2 µM (active) and the Potency [26] was 8.91 µM (active). For the same compound, the Potency [27] was 7.94 µM (active), the Potency [28] was 7.94 µM (active) and the Potency [29] was 12.6 µM (active). For the same compound, the Potency [30] was 8.91 µM (active).
